These binders were tested against AgAbp1 (assay: SPOT peptide array binding signal intensity (averaged, normalized) (arbitrary units (background-subtracted, floor 0; scale differs between SH3 domains)); higher = stronger binding of the SH3 domain to the peptide).
Method in brief: (§1)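 Binding signal refers to normalized, background-subtracted spot intensity averaged over replicates, expressed in arbitrary units that differ between domains. GST-fused SH3 domains from four yeast species were incubated at 10 μg/ml overnight at 4°C on cellulose membranes of synthetic 15-mer peptides with cysteines replaced by serines. Bound protein was detected with anti-GST antibody, an HRP anti-mouse secondary and luminol, and quantified with Genespotter.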

Binder	SPOT peptide array binding signal intensity
FYHRPAPKPPVTKKV	250

What follows are binders tested against AgBbc1 in the same assay as above.
Method in brief: as §1

Binder	SPOT peptide array binding signal intensity
FYHRPAPKPPVTKKV	123

The binders below were run against AgBem1-D1 in the same assay as above.
Method in brief: as §1

Binder	SPOT peptide array binding signal intensity
FYHRPAPKPPVTKKV	68

These binders were tested against AgBzz1-D1 in the same assay as above.
Method in brief: as §1

Binder	SPOT peptide array binding signal intensity
FYHRPAPKPPVTKKV	89

What follows are binders tested against AgBzz1-D2 in the same assay as above.
Method in brief: as §1

Binder	SPOT peptide array binding signal intensity
FYHRPAPKPPVTKKV	65

Each binder was assayed against AgCyk3 in the same assay as above.
Method in brief: as §1

Binder	SPOT peptide array binding signal intensity
FYHRPAPKPPVTKKV	6

What follows are binders tested against AgFus1 in the same assay as above.
Method in brief: as §1

Binder	SPOT peptide array binding signal intensity
FYHRPAPKPPVTKKV	≤ 0

Each binder was assayed against AgHof1 in the same assay as above.
Method in brief: as §1

Binder	SPOT peptide array binding signal intensity
FYHRPAPKPPVTKKV	3

These binders were tested against AgHse1 in the same assay as above.
Method in brief: as §1

Binder	SPOT peptide array binding signal intensity
FYHRPAPKPPVTKKV	≤ 0

What follows are binders tested against AgLsb1 in the same assay as above.
Method in brief: as §1

Binder	SPOT peptide array binding signal intensity
FYHRPAPKPPVTKKV	138

These binders were tested against AgLsb4 in the same assay as above.
Method in brief: as §1

Binder	SPOT peptide array binding signal intensity
FYHRPAPKPPVTKKV	≤ 0

The binders below were run against AgMyo5 in the same assay as above.
Method in brief: as §1

Binder	SPOT peptide array binding signal intensity
FYHRPAPKPPVTKKV	38.8

These binders were tested against AgNbp2 in the same assay as above.
Method in brief: as §1

Binder	SPOT peptide array binding signal intensity
FYHRPAPKPPVTKKV	1040

These binders were tested against AgRvs167 in the same assay as above.
Method in brief: as §1

Binder	SPOT peptide array binding signal intensity
FYHRPAPKPPVTKKV	1.33

Each binder was assayed against AgSho1 in the same assay as above.
Method in brief: as §1

Binder	SPOT peptide array binding signal intensity
FYHRPAPKPPVTKKV	≤ 0

The binders below were run against AgSla1-D1-D2 in the same assay as above.
Method in brief: as §1

Binder	SPOT peptide array binding signal intensity
FYHRPAPKPPVTKKV	≤ 0

Each binder was assayed against AgSla1-D3 in the same assay as above.
Method in brief: as §1

Binder	SPOT peptide array binding signal intensity
FYHRPAPKPPVTKKV	6.5

These binders were tested against CaAbp1-D1 in the same assay as above.
Method in brief: as §1

Binder	SPOT peptide array binding signal intensity
FYHRPAPKPPVTKKV	281

The binders below were run against CaAbp1-D2 in the same assay as above.
Method in brief: as §1

Binder	SPOT peptide array binding signal intensity
FYHRPAPKPPVTKKV	269

What follows are binders tested against CaBbc1 in the same assay as above.
Method in brief: as §1

Binder	SPOT peptide array binding signal intensity
FYHRPAPKPPVTKKV	454

What follows are binders tested against CaBem1-D1 in the same assay as above.
Method in brief: as §1

Binder	SPOT peptide array binding signal intensity
FYHRPAPKPPVTKKV	364

The binders below were run against CaBzz1-D1 in the same assay as above.
Method in brief: as §1

Binder	SPOT peptide array binding signal intensity
FYHRPAPKPPVTKKV	2440

The binders below were run against CaBzz1-D2 in the same assay as above.
Method in brief: as §1

Binder	SPOT peptide array binding signal intensity
FYHRPAPKPPVTKKV	529

The binders below were run against CaCyk3 in the same assay as above.
Method in brief: as §1

Binder	SPOT peptide array binding signal intensity
FYHRPAPKPPVTKKV	10.5

These binders were tested against CaFus1 in the same assay as above.
Method in brief: as §1

Binder	SPOT peptide array binding signal intensity
FYHRPAPKPPVTKKV	≤ 0

These binders were tested against CaHof1 in the same assay as above.
Method in brief: as §1

Binder	SPOT peptide array binding signal intensity
FYHRPAPKPPVTKKV	≤ 0

Each binder was assayed against CaHse1 in the same assay as above.
Method in brief: as §1

Binder	SPOT peptide array binding signal intensity
FYHRPAPKPPVTKKV	≤ 0

These binders were tested against CaLsb1 in the same assay as above.
Method in brief: as §1

Binder	SPOT peptide array binding signal intensity
FYHRPAPKPPVTKKV	3

These binders were tested against CaLsb4 in the same assay as above.
Method in brief: as §1

Binder	SPOT peptide array binding signal intensity
FYHRPAPKPPVTKKV	≤ 0

The binders below were run against CaMyo5 in the same assay as above.
Method in brief: as §1

Binder	SPOT peptide array binding signal intensity
FYHRPAPKPPVTKKV	8

What follows are binders tested against CaNbp2 in the same assay as above.
Method in brief: as §1

Binder	SPOT peptide array binding signal intensity
FYHRPAPKPPVTKKV	843

Each binder was assayed against CaRvs167 in the same assay as above.
Method in brief: as §1

Binder	SPOT peptide array binding signal intensity
FYHRPAPKPPVTKKV	3

The binders below were run against CaRvs167-3 in the same assay as above.
Method in brief: as §1

Binder	SPOT peptide array binding signal intensity
FYHRPAPKPPVTKKV	≤ 0

The binders below were run against CaSho1 in the same assay as above.
Method in brief: as §1

Binder	SPOT peptide array binding signal intensity
FYHRPAPKPPVTKKV	≤ 0

Each binder was assayed against CaSla1-D1-D2 in the same assay as above.
Method in brief: as §1

Binder	SPOT peptide array binding signal intensity
FYHRPAPKPPVTKKV	105

What follows are binders tested against CaSla1-D3 in the same assay as above.
Method in brief: as §1

Binder	SPOT peptide array binding signal intensity
FYHRPAPKPPVTKKV	45.2

These binders were tested against ScAbp1 in the same assay as above.
Method in brief: as §1

Binder	SPOT peptide array binding signal intensity
FYHRPAPKPPVTKKV	87.5

What follows are binders tested against ScBbc1 in the same assay as above.
Method in brief: as §1

Binder	SPOT peptide array binding signal intensity
FYHRPAPKPPVTKKV	330

Each binder was assayed against ScBem1-D1 in the same assay as above.
Method in brief: as §1

Binder	SPOT peptide array binding signal intensity
FYHRPAPKPPVTKKV	4

Each binder was assayed against ScBzz1-D1 in the same assay as above.
Method in brief: as §1

Binder	SPOT peptide array binding signal intensity
FYHRPAPKPPVTKKV	678

What follows are binders tested against ScBzz1-D2 in the same assay as above.
Method in brief: as §1

Binder	SPOT peptide array binding signal intensity
FYHRPAPKPPVTKKV	39

These binders were tested against ScCyk3 in the same assay as above.
Method in brief: as §1

Binder	SPOT peptide array binding signal intensity
FYHRPAPKPPVTKKV	≤ 0

These binders were tested against ScFus1 in the same assay as above.
Method in brief: as §1

Binder	SPOT peptide array binding signal intensity
FYHRPAPKPPVTKKV	≤ 0

What follows are binders tested against ScHof1 in the same assay as above.
Method in brief: as §1

Binder	SPOT peptide array binding signal intensity
FYHRPAPKPPVTKKV	≤ 0

What follows are binders tested against ScHse1 in the same assay as above.
Method in brief: as §1

Binder	SPOT peptide array binding signal intensity
FYHRPAPKPPVTKKV	≤ 0

What follows are binders tested against ScLsb1 in the same assay as above.
Method in brief: as §1

Binder	SPOT peptide array binding signal intensity
FYHRPAPKPPVTKKV	32.5

The binders below were run against ScLsb2 in the same assay as above.
Method in brief: as §1

Binder	SPOT peptide array binding signal intensity
FYHRPAPKPPVTKKV	106

These binders were tested against ScLsb3 in the same assay as above.
Method in brief: as §1

Binder	SPOT peptide array binding signal intensity
FYHRPAPKPPVTKKV	53

These binders were tested against ScLsb4 in the same assay as above.
Method in brief: as §1

Binder	SPOT peptide array binding signal intensity
FYHRPAPKPPVTKKV	3

What follows are binders tested against ScMyo3 in the same assay as above.
Method in brief: as §1

Binder	SPOT peptide array binding signal intensity
FYHRPAPKPPVTKKV	284

What follows are binders tested against ScMyo5 in the same assay as above.
Method in brief: as §1

Binder	SPOT peptide array binding signal intensity
FYHRPAPKPPVTKKV	459

What follows are binders tested against ScNbp2 in the same assay as above.
Method in brief: as §1

Binder	SPOT peptide array binding signal intensity
FYHRPAPKPPVTKKV	1680

These binders were tested against ScPex13 in the same assay as above.
Method in brief: as §1

Binder	SPOT peptide array binding signal intensity
FYHRPAPKPPVTKKV	530

The binders below were run against ScRvs167 in the same assay as above.
Method in brief: as §1

Binder	SPOT peptide array binding signal intensity
FYHRPAPKPPVTKKV	12.8

What follows are binders tested against ScSho1 in the same assay as above.
Method in brief: as §1

Binder	SPOT peptide array binding signal intensity
FYHRPAPKPPVTKKV	12

These binders were tested against ScSla1-D1-D2 in the same assay as above.
Method in brief: as §1

Binder	SPOT peptide array binding signal intensity
FYHRPAPKPPVTKKV	238

What follows are binders tested against ScSla1-D3 in the same assay as above.
Method in brief: as §1

Binder	SPOT peptide array binding signal intensity
FYHRPAPKPPVTKKV	475

The binders below were run against SpAbp1-D1 in the same assay as above.
Method in brief: as §1

Binder	SPOT peptide array binding signal intensity
FYHRPAPKPPVTKKV	50.5

What follows are binders tested against SpBbc1 in the same assay as above.
Method in brief: as §1

Binder	SPOT peptide array binding signal intensity
FYHRPAPKPPVTKKV	19.2

The binders below were run against SpBzz1-D1 in the same assay as above.
Method in brief: as §1

Binder	SPOT peptide array binding signal intensity
FYHRPAPKPPVTKKV	647

Each binder was assayed against SpBzz1-D2 in the same assay as above.
Method in brief: as §1

Binder	SPOT peptide array binding signal intensity
FYHRPAPKPPVTKKV	2.5

Each binder was assayed against SpCyk3 in the same assay as above.
Method in brief: as §1

Binder	SPOT peptide array binding signal intensity
FYHRPAPKPPVTKKV	2

These binders were tested against SpHof1 in the same assay as above.
Method in brief: as §1

Binder	SPOT peptide array binding signal intensity
FYHRPAPKPPVTKKV	12.5

These binders were tested against SpHof1-2 in the same assay as above.
Method in brief: as §1

Binder	SPOT peptide array binding signal intensity
FYHRPAPKPPVTKKV	≤ 0

Each binder was assayed against SpHof1-3 in the same assay as above.
Method in brief: as §1

Binder	SPOT peptide array binding signal intensity
FYHRPAPKPPVTKKV	≤ 0

Each binder was assayed against SpHse1 in the same assay as above.
Method in brief: as §1

Binder	SPOT peptide array binding signal intensity
FYHRPAPKPPVTKKV	≤ 0

Each binder was assayed against SpLsb1 in the same assay as above.
Method in brief: as §1

Binder	SPOT peptide array binding signal intensity
FYHRPAPKPPVTKKV	8

What follows are binders tested against SpLsb4 in the same assay as above.
Method in brief: as §1

Binder	SPOT peptide array binding signal intensity
FYHRPAPKPPVTKKV	54

What follows are binders tested against SpMyo1 in the same assay as above.
Method in brief: as §1

Binder	SPOT peptide array binding signal intensity
FYHRPAPKPPVTKKV	132

Each binder was assayed against SpNbp2 in the same assay as above.
Method in brief: as §1

Binder	SPOT peptide array binding signal intensity
FYHRPAPKPPVTKKV	9

These binders were tested against SpPex13 in the same assay as above.
Method in brief: as §1

Binder	SPOT peptide array binding signal intensity
FYHRPAPKPPVTKKV	6

These binders were tested against SpRvs167 in the same assay as above.
Method in brief: as §1

Binder	SPOT peptide array binding signal intensity
FYHRPAPKPPVTKKV	9.33

The binders below were run against SpSla1-D1-D2 in the same assay as above.
Method in brief: as §1

Binder	SPOT peptide array binding signal intensity
FYHRPAPKPPVTKKV	≤ 0

What follows are binders tested against SpSla1-D3 in the same assay as above.
Method in brief: as §1

Binder	SPOT peptide array binding signal intensity
FYHRPAPKPPVTKKV	≤ 0

— the supplement of paper PMC4466140
